Test results reported in PubChem BioAssay (NCATS).
Results filed as inconclusive are left out. A call without a number means that no potency is given here. A number with no mark means an inactive call. The source made the active and inactive calls. Calls come from the whole dose curve; as a rule, active = well fitted inhibition curve with a large enough effect; inconclusive = small, poorly fitted or top-dose-only effect; inactive = no such curve, though single readings can be large or run the other way.

Columns and labels:
[1] = test system: Zika virus NS2B-NS3 protease (unlinked complex); assay: Primary screen GU Rhodamine qHTS for Zika virus inhibitors: Unlinked NS2B-NS3 protease assay (AID 1347159); note: nearly all actives have a fitted effect of over 60% in size
Procedure, shortened: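 Noncovalent NS2B hydrophilic domain–NS3 protease domain complex (25 nM) preincubated 15 min at room temperature with compounds (up to 114 microM) in 10 mM Tris-HCl pH 8.0, 0.01% Tween 20; 1.5 microM Rhodamine110 substrate added, fluorescence change over 15 min fitted to Hill equation.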

[2] = test system: Zika virus NS2B-NS3 protease (linked construct); assay: Primary screen NINDS Rhodamine qHTS for Zika virus inhibitors (AID 1347160); note: nearly all actives have a fitted effect of over 55% in size
Procedure, shortened: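 Purified linked NS2B-NS3 protease (NS2B hydrophilic domain joined to NS3 protease by flexible linker), 25 nM in 10 mM Tris-HCl pH 8.0, 0.01% Tween 20. Compounds titrated, 15 min preincubation at room temperature; 1.5 microM Rhodamine110 substrate, FITC fluorescence change over 15 min.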

Row | SMILES | Potency [1] | Potency [2] | activity change, negative = inhibition [1] | outcome [2]
1 | COc1cc(C)c(C(=O)O[C@H]2[C@@H](OC(C)=O)[C@H](n3ccc(=O)[nH]c3=O)O[C@@H]2CO)c(OC)c1 | inactive | inactive | – | –
2 | C=C(F)c1sc(CNCCCNc2cc(=O)c3ccccc3[nH]2)c(C)c1Br | inactive | inactive | – | –
3 | C/C=C1\[C@H](OC2OC(COC3OC(CO)C(O)C(O)C3O)C(O)C(O)C2O)OC=C(C(=O)OC)[C@H]1CC(=O)OCCc1ccc(O)cc1 (some centres not stated) | inactive | inactive | – | –
4 | C=C(C)C(=O)OC1C(OC(C)=O)/C(C=O)=C\CC/C(CO)=C/C2OC(=O)C(=C)C21 (configuration not stated) | inactive | inactive | – | –
5 | CC(C)(C)NS(=O)(=O)c1cncc(-c2cc(F)c3nc(N)nn3c2)c1 | inactive | inactive | – | –
6 | C[C@H]1O[C@@H](O[C@H]2CC[C@@]3(C)C(CC[C@]4(C)C3CC=C3C5CC(C)(C)CC[C@]5(C(=O)O)CC[C@]34C(=O)O)C2(C)C)[C@H](O)[C@@H](O)[C@@H]1O (some centres not stated) | inactive | inactive | – | –
7 | CC1CCC2C(C)(C)[C@@H](O)CC[C@]2(C)C12Cc1c(O)cc3c(c1O2)CN(C(CCC(=O)O)C(=O)O)C3=O (some centres not stated) | inactive | inactive | – | –
8 | O=C1N=C(N2CCOCC2)CN1c1ccc(Cl)cc1 | inactive | inactive | – | –
9 | C=C1C[C@]23C[C@H]1CC[C@H]2[C@@]12CC[C@H](O)[C@@](C)(C(=O)O1)[C@H]2[C@@H]3C(=O)O | inactive | inactive | – | –
10 | CC(C)c1nc(-c2ccc(NC(=O)Nc3cccc(C(F)(F)F)c3)c3ccccc23)c2c(N)nccn12 | inactive | inactive | – | –
11 | CC1OC(OC2C(CO)OC(OCC3OC(OC(=O)C45CCC(C)(C)CC4C4=CCC6C7(C)CCC(OC8OC(CO)C(O)C(OC9OC(CO)C(O)C(O)C9O)C8O)C(C)(C)C7CCC6(C)C4(C)CC5)C(O)C(O)C3O)C(O)C2O)C(O)C(O)C1OC1OC(CO)C(O)C(O)C1O (configuration not stated) | – | – | 10.6% [at 19.1 µM] | inactive [at 10.7 µM]
